A short description of assay [1]: TOX21_p53_BLA_p2_viability: Viability Assessment in the Tox21 HCT-116 p53 Agonism Beta-lactamase Assay, Phase 2 (AID 2283591).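 Further: actives lower the ATP signal meaning cytotoxicity.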 The procedure, abridged:
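HCT116 p53-bla cells, 4000/well, dosed after 5 h plating (217-fold dilution of DMSO stocks) and incubated 16 h at 37C. Viability taken as cellular ATP by CellTiter-Glo luminescence after 30 min RT; signal loss marks cytotoxicity.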

In assay [2] the target is Cellular tumor antigen p53 (Homo sapiens) (UniProt P04637). The experiment in a line: TOX21_p53_BLA_p2_ratio: Tox21 HCT-116 p53 Agonism Beta-lactamase Assay, Ratio, Phase 2 (AID 2283592). In a few lines:
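An inducible beta-lactamase reporter in HCT116 cells signals p53 pathway activation. After 16 h chemical exposure at 37C, cells load CCF4-AM substrate for 2 h at room temperature; activity is the cleaved/uncleaved emission ratio relative to DMSO.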

The nature of assay [3]: TOX21_p53_BLA_p3_viability: Viability Assessment in the Tox21 HCT-116 p53 Agonism Beta-lactamase Assay, Phase 3 (AID 2283593).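 Further: cells exposed to compound for 16 h before reading.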 The procedure, abridged: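 HCT116 cells, 4000/well, dosed 5 h after plating by pin transfer (217-fold dilution from DMSO stock) and incubated 16 h at 37C, 5% CO2. Viability read as ATP luminescence with CellTiter-Glo after 30 min at room temperature.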

Assay [4] has as its target Cellular tumor antigen p53 (Homo sapiens) (UniProt P04637). The experiment in a line: TOX21_p53_BLA_p3_ratio: Tox21 HCT-116 p53 Agonism Beta-lactamase Assay, Ratio, Phase 3 (AID 2283596). In a few lines:
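HCT116 p53-bla cells (4000/well) given compound in DMSO (217-fold dilution) after 5 h, incubated 16 h at 37C. CCF4-AM substrate 2 h at room temperature; 460/530 nm emission ratio, gain fitted against DMSO.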

Assay [5] can be described thus: TOX21_p53_BLA_p4_viability: Viability Assessment in the Tox21 HCT-116 p53 Agonism Beta-lactamase Assay, Phase 4 (AID 2283597).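 Further: hits lower the luminescence signal meaning cytotoxicity.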 The procedure, abridged: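 Compound exposure of HCT116 cells lasts 16 h at 37C, 5% CO2, with DMSO stocks diluted 217-fold. Cellular ATP is then quantified by CellTiter-Glo luminescence after 30 min at room temperature.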
Assay [6] concerns the target Cellular tumor antigen p53 (Homo sapiens) (UniProt P04637). The experiment in a line: TOX21_p53_BLA_p5_ratio: Tox21 HCT-116 p53 Agonism Beta-lactamase Assay, Ratio, Phase 5 (AID 2283599). In a few lines: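 HCT-116 p53-bla cells (4000/well) plated 5 h, dosed with compound (217-fold DMSO dilution) for 16 h at 37 C; CCF4-AM substrate 2 h at room temperature. Activity is the 460/530 nm emission ratio (405 nm excitation), fitted in gain-of-signal direction versus DMSO.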

The nature of assay [7]: TOX21_p53_BLA_p5_viability: Viability Assessment in the Tox21 HCT-116 p53 Agonism Beta-lactamase Assay, Phase 5 (AID 2283600). In a few lines: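 Counter-readout for cytotoxicity: ATP-dependent luminescence from CellTiter-Glo, read in the beta-lactamase wells after 30 min at RT, following a 16 h compound exposure at 37C.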
Assay [8] is described as follows: ACEA_ER_AUC_viability: ACEA Biosciences xCELLigence Real-Time Cell Analysis on Estrogen Receptor Agonism for Viability (AID 2283782).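 Further: continuous compound exposure with impedance area under curve over 80 h; hit means loss of impedance signal meaning reduced cell growth or viability.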 In a few lines: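 T47D cells preconditioned in phenol red-free RPMI with charcoal-stripped FBS, then dosed with 8-point 1:4 series from 100 uM (up to 0.5% DMSO). Impedance monitored up to ~80 h; area-under-curve loss versus DMSO taken as viability.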

The target in assay [9] is Thyroid hormone receptor alpha (Rattus norvegicus) + Thyroid hormone receptor beta (Rattus norvegicus) (UniProt P18113+P63059). The experiment in a line: TOX21_TR_LUC_GH3_Agonist_Followup: Tox21 GH3 Thyroid Hormone Receptor Agonism Luciferase Follow-Up Assay (AID 2283939). In a few lines: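 Rat GH3 cells (1,500/well) in serum-free assay medium, treated with 15-point series, 92 uM to 5 nM final, for 24 h at 37C. Luciferase via ONE-Glo luminescence; gain of signal fitted against DMSO, T3 positive control.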
Sequence of Thyroid hormone receptor alpha (Rattus norvegicus) + Thyroid hormone receptor beta (Rattus norvegicus) (P63059 whole entry, looked up): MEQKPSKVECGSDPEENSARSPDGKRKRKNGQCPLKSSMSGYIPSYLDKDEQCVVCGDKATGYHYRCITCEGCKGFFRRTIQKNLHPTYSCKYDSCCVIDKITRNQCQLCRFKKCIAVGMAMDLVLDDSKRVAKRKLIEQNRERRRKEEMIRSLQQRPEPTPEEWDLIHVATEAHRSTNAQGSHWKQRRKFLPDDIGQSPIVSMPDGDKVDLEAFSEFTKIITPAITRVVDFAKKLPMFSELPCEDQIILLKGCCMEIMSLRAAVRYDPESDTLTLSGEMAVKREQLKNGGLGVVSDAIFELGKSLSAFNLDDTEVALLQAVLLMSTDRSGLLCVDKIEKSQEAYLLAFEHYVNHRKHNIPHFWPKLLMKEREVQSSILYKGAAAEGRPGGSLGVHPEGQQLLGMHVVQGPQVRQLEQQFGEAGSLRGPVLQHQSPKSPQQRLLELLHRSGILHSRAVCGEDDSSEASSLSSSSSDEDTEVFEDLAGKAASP
Sequence of Thyroid hormone receptor alpha (Rattus norvegicus) + Thyroid hormone receptor beta (Rattus norvegicus) (P18113 whole entry, looked up): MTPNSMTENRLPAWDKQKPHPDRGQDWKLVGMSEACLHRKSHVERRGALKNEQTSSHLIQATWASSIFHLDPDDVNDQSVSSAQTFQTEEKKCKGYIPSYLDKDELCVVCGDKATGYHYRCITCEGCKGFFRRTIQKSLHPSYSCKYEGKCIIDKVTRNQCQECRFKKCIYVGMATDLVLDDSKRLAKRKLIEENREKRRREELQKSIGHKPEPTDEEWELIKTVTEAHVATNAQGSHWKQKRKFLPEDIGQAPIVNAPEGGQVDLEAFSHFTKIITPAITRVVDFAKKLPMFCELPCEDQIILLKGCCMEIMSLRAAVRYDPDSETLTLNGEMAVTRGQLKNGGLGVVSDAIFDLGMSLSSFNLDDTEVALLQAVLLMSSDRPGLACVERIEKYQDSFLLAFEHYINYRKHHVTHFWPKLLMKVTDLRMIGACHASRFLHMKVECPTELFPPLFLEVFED

The next assay concerns the target THRA (gene 7067) (UniProt P10827). The experiment in a line: TOX21_TRA_COA_Agonist_Followup_ratio: Tox21 Thyroid Hormone Receptor alpha Agonism through Coactivator Recruitment Follow-Up Assay, Ratio (AID 2283948; active means hit-call score of the fitted dose curve at least 0.9, where 1 is the maximum; inactive means score below 0.9). In a few lines: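 First, compound was incubated with 2.5 nM GST-TRα LBD in 0.10% BSA. Next, 200 nM fluorescein-SRC-2 and 2 nM Tb-anti-GST antibody were added. Finally, the 520:495 nm ratio was normalized to DMSO and T3 controls.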

Assay [10] concerns the target THRB (gene 7068) (UniProt P10828). The experiment in a line: TOX21_TRB_BLA_Agonist_Followup_ratio: Tox21 Thyroid Hormone Receptor beta Agonism Beta-lactamase (BLA) Follow-Up Assay, Ratio (AID 2283954). The procedure, abridged:
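Human TRβ LBD–GAL4 DBD fusion in GeneBLAzer UAS-bla HEK293T cells; 11 concentrations in triplicate, 18 h at 37°C/5% CO2, T3 as agonist control. CCF4-AM substrate 2 h at room temperature; 460:530 nm ratio fitted for gain of signal versus DMSO.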

Assay [11] shares this target. The experiment in a line: TOX21_TRB_COA_Agonist_Followup_ratio: Tox21 Thyroid Hormone Receptor beta Agonism through Coactivator Recruitment Follow-Up Assay, Ratio (AID 2283963; active means hit-call score of the fitted dose curve at least 0.9, where 1 is the maximum; inactive means score below 0.9). In a few lines: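 Cell-free TR-FRET coactivator recruitment: GST-tagged TRβ LBD (5.0 nM) with 0.10% BSA incubated with compound, then fluorescein-SRC-2 peptide (200 nM) and Tb-anti-GST antibody (2 nM) added. 520:495 nm ratio normalized to DMSO (0%) and T3 (100%).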

Assay [12] has as its target Retinoic acid receptor RXR-alpha (Homo sapiens) (UniProt P19793). The experiment in a line: TOX21_TR_RXR_BLA_Agonist_Followup_ratio: Tox21 Thyroid Hormone Receptor beta Retinoid X Receptor alpha (RXRa) Agonism Beta-lactamase (BLA) Follow-Up Assay, Ratio (AID 2283968). In a few lines: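 RXRa-UAS-bla HEK293T cells, 5 h attachment at 37C/5% CO2, then 11 concentrations in triplicate for 16 h; 9-cis retinoic acid positive control. FRET-B/GCCF4-AM substrate 2 h at room temperature; 460:530 nm ratio, fitted for gain versus DMSO.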

A short description of assay [13]: TOX21_TR_RXR_BLA_Agonist_Followup_viability: Viability Assessment in the Tox21 Thyroid Hormone Receptor beta Retinoid X Receptor alpha (RXRa) Agonism Beta-lactamase (BLA) Follow-Up Assay (AID 2283970). In a few lines:
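RXRa-UAS-bla HEK293T cells, 2,500/well in phenol red-free DMEM with 2% charcoal-stripped FBS, dosed for 16 h at 37C. Viability measured by CellTiter-Glo ATP luminescence; fitted bidirectionally against DMSO baseline, loss of signal indicating cytotoxicity.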

Assay [14] is described as follows: CCTE_Harrill_HTTr_Viability_MCF7: CCTE's 6-hour Cell Viability Assessment for the High-Throughput Transcriptomics (HTTr) Platform, in MCF-7 cells cultured in DMEM + 10% fetal bovine serum, Harrill Lab (AID 2284010; active means hit-call score of the fitted dose curve at least 0.9, where 1 is the maximum; inactive means score below 0.9). The procedure, abridged:
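MCF-7 cells in DMEM + 10% FBS, 384-well, exposed 6 h to an eight-point dilution series. Membrane integrity scored by high-content imaging of propidium iodide exclusion; bidirectional fit versus DMSO.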

Assay [15] can be described thus: CCTE_Harrill_HTTr_Apoptosis_MCF7: CCTE's 6-hour Apoptosis Assessment for the High-Throughput Transcriptomics (HTTr) Platform, in MCF-7 cells cultured in DMEM + 10% fetal bovine serum, Harrill Lab (AID 2284011; active means hit-call score of the fitted dose curve at least 0.9, where 1 is the maximum; inactive means score below 0.9). The procedure, abridged:
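Cells are dosed with test chemicals at eight concentrations and imaged 6 hours later for caspase-3/7 activity using a green fluorogenic detection reagent. Activity is fitted in both directions against DMSO controls.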

Assay [16] can be described thus: CCTE_Harrill_HTTr_CellCount_MCF7: CCTE's Cell Proliferation Assessment for the High-Throughput Transcriptomics (HTTr) Platform, Harrill Lab (AID 2284012).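 Further: cells exposed to compound for six hours; intended direction is loss of nuclei count meaning fewer cells.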 The procedure, abridged:
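MCF7 cells exposed 6 hours to an eight-point dilution series; Hoechst-stained nuclei counted by high-content imaging. Bidirectional curve fitting against DMSO baseline.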

For assay [17], the target named is Cellular tumor antigen p53 (Homo sapiens) (UniProt P04637). The experiment in a line: TOX21_p53_BLA_p4_ratio: Tox21 HCT-116 p53 Agonism Beta-lactamase Assay, Ratio, Phase 4 (AID 2283601). The procedure, abridged: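 HCT-116 p53 beta-lactamase reporter cells (4000/well) preincubated 5 h, then compound (217-fold dilution of DMSO stock) for 16 h at 37C. CCF4-AM substrate added 2 h at room temperature; 460/530 nm emission ratio fitted upward versus DMSO.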
Sequence of Cellular tumor antigen p53 (Homo sapiens) (P04637 whole entry, looked up): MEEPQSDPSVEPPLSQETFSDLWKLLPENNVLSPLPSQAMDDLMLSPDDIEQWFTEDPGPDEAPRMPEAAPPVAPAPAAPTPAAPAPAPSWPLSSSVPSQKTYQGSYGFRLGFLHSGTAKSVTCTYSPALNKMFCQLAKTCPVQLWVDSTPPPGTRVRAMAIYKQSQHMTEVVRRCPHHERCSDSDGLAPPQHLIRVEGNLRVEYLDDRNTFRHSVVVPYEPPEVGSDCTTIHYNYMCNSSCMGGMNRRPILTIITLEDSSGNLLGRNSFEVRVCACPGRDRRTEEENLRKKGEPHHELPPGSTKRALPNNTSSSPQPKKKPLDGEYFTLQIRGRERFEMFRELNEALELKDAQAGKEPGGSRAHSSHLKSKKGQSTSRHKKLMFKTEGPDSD

Assay [18] deals with PGR (gene 5241) (UniProt P06401). The experiment in a line: TOX21_PR_BLA_Followup_Agonist_ratio: Tox21 HEK293 Progesterone Receptor (PR) Agonism Beta-lactamase Follow-Up Assay, Ratio (AID 2283933). The procedure, abridged: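 PR-UAS-bla HEK293T cells in medium with 2% charcoal-stripped FBS were dosed after 6 h plating and incubated 16 h at 37C. LiveBLAzer FRET substrate was added for 2 h at room temperature. Cleaved/uncleaved substrate ratio fitted against DMSO; CellTiter-Glo viability run in the same wells.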
Sequence of PGR (gene 5241) (P06401 whole entry, looked up): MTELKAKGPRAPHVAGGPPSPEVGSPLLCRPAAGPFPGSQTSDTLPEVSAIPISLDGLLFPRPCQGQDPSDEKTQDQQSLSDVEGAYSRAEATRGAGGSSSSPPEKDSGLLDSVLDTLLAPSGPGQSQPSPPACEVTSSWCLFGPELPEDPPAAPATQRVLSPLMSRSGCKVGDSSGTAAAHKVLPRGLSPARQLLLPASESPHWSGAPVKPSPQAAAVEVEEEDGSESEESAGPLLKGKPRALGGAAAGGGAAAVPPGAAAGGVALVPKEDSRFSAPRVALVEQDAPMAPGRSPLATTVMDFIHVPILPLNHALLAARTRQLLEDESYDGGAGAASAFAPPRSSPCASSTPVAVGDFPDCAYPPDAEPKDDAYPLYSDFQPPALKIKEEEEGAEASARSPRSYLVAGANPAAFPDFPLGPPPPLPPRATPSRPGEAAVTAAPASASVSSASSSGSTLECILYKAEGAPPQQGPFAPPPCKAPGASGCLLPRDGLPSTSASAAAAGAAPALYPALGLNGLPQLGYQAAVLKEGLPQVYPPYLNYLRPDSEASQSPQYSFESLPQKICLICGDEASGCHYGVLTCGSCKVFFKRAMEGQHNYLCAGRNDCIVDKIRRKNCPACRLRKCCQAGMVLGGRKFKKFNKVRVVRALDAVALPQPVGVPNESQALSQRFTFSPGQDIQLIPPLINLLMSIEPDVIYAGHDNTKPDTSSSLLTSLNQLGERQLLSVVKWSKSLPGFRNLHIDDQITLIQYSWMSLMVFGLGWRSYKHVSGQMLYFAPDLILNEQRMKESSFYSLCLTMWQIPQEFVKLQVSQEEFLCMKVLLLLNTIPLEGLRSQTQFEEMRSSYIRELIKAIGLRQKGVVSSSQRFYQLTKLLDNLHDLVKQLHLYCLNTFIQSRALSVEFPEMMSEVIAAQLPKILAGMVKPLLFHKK

Assay [19] shares this target. The experiment in a line: TOX21_PR_BLA_Followup_Antagonist_ratio: Tox21 HEK293 Progesterone Receptor (PR) Antagonism Beta-lactamase Follow-Up Assay, Ratio (AID 2283934). In a few lines:
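PR-UAS-bla HEK293T cells, 3,000/well in 2% charcoal-stripped FBS, given compound plus 1nM R5020 agonist for 16 hr at 37C. Beta-lactamase FRET substrate 2 hours, ratio cleaved/uncleaved fluorescence; viability by CellTiter-Glo in same wells.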

The nature of assay [20]: TOX21_PR_BLA_Followup_Agonist_viability: Viability Assessment in the Tox21 HEK293 Progesterone Receptor (PR) Agonism Beta-lactamase Follow-Up Assay (AID 2283935).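 Further: signal loss means lower viability so actives are cytotoxic.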 The procedure, abridged: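 PR-UAS-bla HEK293T cells in 2% charcoal-stripped FBS medium, plated 6 hr before compound addition, exposed 16 hr at 37C. Viability read by CellTiter-Glo ATP luminescence after 30 min at room temperature, in the same wells as the beta-lactamase readout.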

Assay [21] can be described thus: TOX21_PR_BLA_Followup_Antagonist_viability: Viability Assessment in the Tox21 HEK293 Progesterone Receptor (PR) Antagonism Beta-lactamase Follow-Up Assay (AID 2283936).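 Further: hits lower the luminescence signal meaning cytotoxicity.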 In a few lines:
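PR-UAS-bla HEK293T cells (3,000/well, 2% charcoal-stripped FBS) given compound plus R5020 agonist, 16 h at 37C. CellTiter-Glo added after bla read, 30 min at room temperature; luminescence loss indicates cytotoxicity.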

Assay [22] addresses PGR (gene 5241) (UniProt P06401). The experiment in a line: TOX21_PR_LUC_Followup_Agonist: Tox21 HEK293 Progesterone Receptor (PR) Agonism Luciferase Follow-Up Assay (AID 2283937; active means hit-call score of the fitted dose curve at least 0.9, where 1 is the maximum; inactive means score below 0.9). In a few lines:
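HEK293-PR-A-luc cells, conditioned 5 days in 10% charcoal-stripped FBS medium, seeded 3,000/well for 5 h, then compound-treated 16 h at 37C. ONE-Glo luminescence read after 30 min at room temperature; gain of signal versus DMSO.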

Assay [23] has the same target. The experiment in a line: TOX21_PR_LUC_Followup_Antagonist: Tox21 HEK293 Progesterone Receptor (PR) Antagonism Luciferase Follow-Up Assay (AID 2283938).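 Further: curve fitted upward as signal gain over DMSO baseline despite antagonist label.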 The procedure, abridged:
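A follow-up to the PR bla screen using HEK293-PR-A-luc cells, multiplexed with cell viability to flag cytotoxicity. Reporter luminescence after 16 h compound exposure was analysed relative to DMSO.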

Assay [24] can be described thus: TOX21_PR_LUC_Followup_Agonist_viability: Viability Assessment in the Tox21 HEK293 Progesterone Receptor (PR) Agonism Luciferase Follow-Up Assay (AID 2283941).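 Further: loss of signal means cytotoxicity so actives lower viability.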 The procedure, abridged:
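HEK293-PR-A-luc cells, kept in 10% charcoal-stripped FBS medium, were treated with compounds for 16 h at 37C. Viability read as cellular ATP by luciferase-coupled luminescence; loss of signal indicates cytotoxicity.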

SMILES strings stand for the structures. Several values for one entry are separate records, joined by “and”; a condition that tells them apart may be missing. Equal entries are not always repeated. Results filed as inconclusive are left out. Activity calls are given as the source filed them. How the source made its calls, unless noted: active means hit-call score of the fitted dose curve at least 0.9, where 1 is the maximum; inconclusive means response in the unintended direction; inactive means score below 0.9.

Sequence of THRB (gene 7068) (P10828 whole entry, looked up, the tested form may be a part): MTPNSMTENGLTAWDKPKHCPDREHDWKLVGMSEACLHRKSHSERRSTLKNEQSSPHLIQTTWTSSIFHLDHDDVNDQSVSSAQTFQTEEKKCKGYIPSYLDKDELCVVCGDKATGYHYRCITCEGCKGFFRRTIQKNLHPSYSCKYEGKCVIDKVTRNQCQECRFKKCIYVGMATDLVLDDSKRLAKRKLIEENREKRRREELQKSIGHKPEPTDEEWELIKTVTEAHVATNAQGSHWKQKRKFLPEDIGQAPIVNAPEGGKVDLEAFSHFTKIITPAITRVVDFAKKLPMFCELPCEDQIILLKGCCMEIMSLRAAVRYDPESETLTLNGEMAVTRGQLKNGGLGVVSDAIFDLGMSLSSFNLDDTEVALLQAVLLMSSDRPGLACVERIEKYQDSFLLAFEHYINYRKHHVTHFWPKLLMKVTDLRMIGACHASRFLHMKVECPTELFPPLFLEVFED
Sequence of THRA (gene 7067) (P10827 whole entry, looked up, the tested form may be a part): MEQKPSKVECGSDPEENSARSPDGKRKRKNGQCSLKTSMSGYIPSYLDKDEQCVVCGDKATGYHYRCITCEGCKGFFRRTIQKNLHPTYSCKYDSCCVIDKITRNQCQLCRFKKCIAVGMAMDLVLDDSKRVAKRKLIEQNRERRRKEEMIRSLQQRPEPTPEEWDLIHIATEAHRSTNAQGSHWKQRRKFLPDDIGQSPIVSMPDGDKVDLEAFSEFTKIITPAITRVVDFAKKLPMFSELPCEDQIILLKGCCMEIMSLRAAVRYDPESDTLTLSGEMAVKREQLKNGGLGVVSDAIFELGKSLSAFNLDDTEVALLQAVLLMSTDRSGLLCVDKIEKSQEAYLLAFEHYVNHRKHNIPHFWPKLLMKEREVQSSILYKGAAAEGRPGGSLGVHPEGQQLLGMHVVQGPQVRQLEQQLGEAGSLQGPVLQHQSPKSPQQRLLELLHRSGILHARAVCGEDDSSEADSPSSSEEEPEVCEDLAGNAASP
Sequence of Retinoic acid receptor RXR-alpha (Homo sapiens) (P19793 whole entry, looked up): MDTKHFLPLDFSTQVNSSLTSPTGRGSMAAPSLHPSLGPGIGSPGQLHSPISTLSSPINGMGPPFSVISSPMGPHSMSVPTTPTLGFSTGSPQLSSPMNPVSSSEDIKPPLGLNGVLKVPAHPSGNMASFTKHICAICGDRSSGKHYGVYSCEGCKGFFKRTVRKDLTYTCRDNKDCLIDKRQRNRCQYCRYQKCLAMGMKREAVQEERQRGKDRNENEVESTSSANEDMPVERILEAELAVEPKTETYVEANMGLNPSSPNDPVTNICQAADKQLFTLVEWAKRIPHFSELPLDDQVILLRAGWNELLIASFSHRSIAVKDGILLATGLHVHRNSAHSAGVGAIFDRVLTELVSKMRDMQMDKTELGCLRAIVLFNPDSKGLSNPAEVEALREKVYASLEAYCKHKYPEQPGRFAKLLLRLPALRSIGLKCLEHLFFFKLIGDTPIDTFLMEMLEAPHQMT

In the case of `CNC(=O)ON=C(CSC)C(C)(C)C`, the result in assay [1], in assay [2], in assay [3], in assay [4], in [5] and in assay [6] was inactive. In addition, the compound was called inactive (in assay [7]; in [8]; in [9]; with THRA (gene 7067); with THRB (gene 7068) [10]; in the assay with THRB (gene 7068) [11]). In addition, the result in [12], in [13], in assay [14], in [15] and in assay [16] was inactive.

In the case of `Nc1ccncc1`, the call in assay [1], in [2], in assay [3], in [4], in assay [5] and in assay [6] was inactive. Also, the compound was classed as inactive in assay [7] and in assay [17].

The AC50 is the concentration at which the activity in the assay is half-maximal. In the case of `O=c1ccc2cc(O[C@@H]3O[C@H](CO)[C@@H](O)[C@H](O)[C@H]3O)c(O)cc2o1`, the outcome in [1], in assay [3], in [5] and in assay [7] was inactive. For the same compound, the half-maximal activity concentration (AC50) in [2] was 10.3 µM (active); in [4], 12 µM (active); in [6], 10.3 µM (active); in [17], 10.9 µM (active).

Take `CCOC(=O)C1(c2ccccc2)CCN(CCC(C#N)(c2ccccc2)c2ccccc2)CC1`: the call (in [1]; in assay [3]; in assay [5]; in assay [7]; with PGR (gene 5241) [18]; in assay [20]) was inactive. In addition, the result (in [21]; with PGR (gene 5241) [22]; in the assay with PGR (gene 5241) [23]; in [24]) was inactive. Also, the AC50 is 16.3 µM (active) and 6.96 µM (active) in [2]; 41.6 µM (active) and 7.95 µM (active) in assay [4]; 56.4 µM (active) and 23.9 µM (active) in assay [6]; 43.7 µM (active) and 8.27 µM (active) in assay [17]; 13.7 µM (active) in the assay with PGR (gene 5241) [19].
